# About 83,000 compounds went through this panel and 20% of them were active in at least one assay; those are over-represented in the sample as a whole.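 Percent growth is the endpoint: 0 to 100 indicates growth inhibition (40 means 60% inhibition), 0 means no net growth, and negative values indicate cell death.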 Values without a mark were called inactive. Calls of active or inactive are those of the source. Rule for the calls: active = growth percent below 10; inactive = the rest.
# System: HL-60(TB) leukemia
# Assay: NCI-60 one-dose screen, 48 h (100 = growth as untreated, 0 = no growth, -100 = all killed)
# Conditions: 10 µM unless noted
row,SMILES,growth
1,N#Cc1c(N2CCNCC2)nc2sc3cc(Cl)c(Cl)cc3n2c1=N,89%
2,COc1ccc(C(=O)C(CN(C)C)CN(C)C)cc1,3.54% (active)
3,CC[n+]1c(C)ccc2cc(C)ccc21,87%
4,C=C(C)[C@@H]1CC[C@]2(C(=O)OC)CC[C@]3(C)[C@H](CC[C@@H]4[C@@](C)(CC/C(N)=N/O)[C@H](C(=C)C)CC[C@]43C)[C@@H]12,92.2%
5,COc1cc2c(cc1OCCCCN1CCN(CC(=O)Nc3ccc(Cl)cc3C(=O)c3ccccc3Cl)CC1)N=CC1CCCN1C2=O (stereo not given),-72.1% (active)
6,COc1cc(-c2nc3ccccc3o2)cc(CN2CCCCC2)c1O,11.9%
7,[2H]c1cc2c(c([2H])c1F)/C(=C/c1[nH]c(C)c(C(=O)NCCN(CC)CC)c1C)C(=O)N2,4.9% (active)
8,Clc1ccc(-c2cn(-c3ccccc3)c(-c3ccccc3)n2)c(Cl)c1,52.1%
9,c1ccc2c(c1)OC1OC2Oc2ccccc21,80%
10,Cc1ccc(CSCc2ccc(C(=O)NC3CC3)o2)cc1,59.5%
11,CN(CCC(=O)c1ccccc1)CCC(=O)c1ccccc1,75.4%
12,N#Cc1c(Oc2ccc([N+](=O)[O-])cc2)nc2sc3cc(Cl)ccc3n2c1=N,151%
13,Nc1nc2nnc(-c3ccccc3)c(-c3ccccc3)n2n1,146%
14,O=C1/C=C/[C@@H](O)[C@@H]2C[C@@H](O)C[C@H]2/C=C/CCC[C@H]([C@@H](O)CO)O1,101%
15,COc1cc(/C=C/C(=O)c2cc(OC)c(OC)c(OC)c2)ccc1Oc1nc2c(c(=O)n(C)c(=O)n2C)n1C,-13.1% (active)
16,COc1ccc2c(c1)c(-c1nonc1-c1cn(C)c3ccc(OC)cc13)cn2C,-1.01% (active)
17,COc1ccc(C(=O)N/N=C/c2cc(C(F)(F)F)ccc2Cl)cc1,100%
18,O=c1c2cccc3c(Nc4c(F)cccc4F)ccc(c32)c2nc3ccccc3n12,85.9%
19,O=c1[nH]ccc2c(S(=O)(=O)N3CCCNCC3)cccc12,87.1%
20,COc1cc(/C=C/c2cc(/C=C/c3ccc(O)c(OC)c3)nc(N)n2)ccc1O,3.67% (active)

row,SMILES,growth
1,O=C(O)[C@@H](Cc1ccc2ccccc2c1)NC(=O)n1c2ccccc2c2ccccc21,6.8% (active)
2,N#C/C(=C(/O)CCCO)c1nc2ccccc2c(=O)[nH]1,102%
3,O=C(Nc1ccc(Oc2ccc(F)cc2)c(Cl)c1)c1cnccn1,21.4%
4,CCN1CCN(C(=O)[C@]23CC[C@@H](C)[C@H](C)[C@H]2C2=CC[C@@H]4[C@@]5(C)C/C(=C/c6cccc(OC)c6OC)C(=O)C(C)(C)[C@@H]5CC[C@@]4(C)[C@]2(C)CC3)CC1,2.97% (active)
5,COc1ccccc1-[n+]1cc(-c2ccc(-c3ccccc3)cc2)n2c1CCCCC2,-27.7% (active)
6,c1cc(C2=N[C@@H]3c4ccccc4C[C@@H]3O2)nc(C2=N[C@@H]3c4ccccc4C[C@@H]3O2)c1,105%
7,Cc1ccc(CCC(=O)Nc2ncc(Cc3cc(Cl)ccc3Cl)s2)o1,-40.4% (active)
8,CCN(CC)CCCCCCCNc1cc(OC)cc2c(C)ccnc12,56.2%
9,Cc1cccc2c(NCCN(C)C)c3cccc(C(=O)NCCN(C)C)c3nc12,-8.73% (active)
10,CC(CCN1CCN(CCC(C)CC(C)(C)C)C1CC(C)CC(C)(C)C)CC(C)(C)C (stereo not given),97.8%
11,C=C(C)[C@@H]1CC[C@]2(C(=O)NCCNCCNCCN)CC[C@]3(C)[C@H](CC[C@@H]4[C@@]5(C)CCC(=O)C(C)(C)[C@@H]5CC[C@]43C)[C@@H]12,-35.6% [100 µM] (active)
12,Cc1nnc(/N=C2\NC(=O)/C(=C/C=C/c3ccccc3)S2)s1,75.3%
13,CC[C@H](Nc1ncnc2nc[nH]c12)c1nc2cccc(CC(=O)c3ccc(C(=O)NO)cc3)c2c(=O)n1-c1ccccc1,75.5%
14,Oc1ccccc1-c1nc2c3ccccc3c3ccccc3c2o1,88%
15,Cc1cccc(NC(=O)c2sc3nc4c(cc3c2N)C(=O)CCC4)c1,6.14% (active)
16,Nc1cc2c(cc1Cl)-c1ccc([N+](=O)[O-])cc1/C2=N\O,89.5%
17,CCCCCCCCCCCCCCCCCC1=NC(C)(CO)CO1 (stereo not given),87.2%
18,Nc1c(C(=O)Nc2c(Cl)cccc2Cl)sc2nc3c(cc12)CCCC3,35%
19,O=C(Nc1ncc(Cc2ccccc2)s1)c1cc(-c2ccccc2)nc2ccccc12,99.2%
20,CC1CCCN(CCCCCOc2ccc3oc4ccccc4c(=O)c3c2)C1 (stereo not given),45.5%

# Source: PubChem BioAssay (NCI)
